# Data: PubChem BioAssay AID764 (NMMLSC, 2007)
# Hit rate of the full screen: of about 190,000 compounds, about 220 (0.12%) were called active. Inconclusive results (about 2%) are left out. What follows is part of a selection rich in actives, with near analogues and random picks from the rest. Values without a mark were called inactive.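 How the source made its calls: active means GTP binding at least 20 percentage points away from the 100% baseline, in either direction, so actives lie on both sides; inconclusive means Compound likely fluorescent itself, or too few beads counted; inactive means the rest.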
# Biological target: Ras-related C3 botulinum toxin substrate 1 (Homo sapiens) (UniProt P63000)
# Test: activated Rac1 mutant nucleotide binding changes – biochemical, bead-based flow cytometry, multiplex, fluorescent GTP, primary screen (AID 764)
# Conditions: GST-Rac1 activated beads, at 10 µM, actives lie on both sides, 100% means binding = to untreated wells
row,SMILES,percent activity (GTP binding)
1,O=C(/C=C\c1cn(-c2ccccc2)nc1-c1cccs1)N1CCOCC1,103%
2,COc1ccc(CCNC(=O)CN(c2ccccc2)S(C)(=O)=O)cc1,97%
3,CCNC(=O)c1ccc(OCC(=O)Nc2ccc(F)cc2)c(OC)c1,94%
4,COc1cccc(CNn2cn[nH]c2=S)c1OCc1ccccc1,95%
5,CCOC(=O)C1CCN(C(=O)C2(NC(=O)Nc3cccc(F)c3)CCCCC2)CC1,97%
6,CCOc1cc(NS(=O)(=O)c2ccc(OC)cc2)c(OCC)cc1NC(C)=O,97%
7,CCCC(=O)NC(=S)Nc1ccc(CN2CCOCC2)cc1,95%
8,Cc1ccc(NC(=S)NC(=O)c2ccc(-c3ccccc3)cc2)c(C)c1,92%
9,CN(C)S(=O)(=O)c1ccc2oc(SCC(=O)Nc3ccccc3F)nc2c1,95%
10,COc1cc(/C=C/C2=CC(C)(C)NC(=S)N2)cc(OC)c1OC,94%
11,Brc1cc(/C=N/n2cnnc2)oc1Br,100%
12,COc1ccc(NC(=O)/C(C#N)=C\c2cc(OC)c(OCc3ccc(C(=O)O)cc3)cc2Br)cc1,89%
13,COc1ccc(/C=C/C(=O)c2ccc(OC)cc2O)cc1,96%
14,O=C(CCNC(=O)Cn1ccc2ccccc2c1=O)NCCC1=CCCCC1,101%
15,C/C(N)=C(/C#N)C(=O)COC(=O)C1CCN(C(=O)c2ccc(Cl)cc2)CC1,97%
16,CC1Cc2ccccc2N1S(=O)(=O)c1c(N)n(C)c(=O)n(C)c1=O (configuration not stated),102%
17,Cn1c(SCC(=O)NC2CCCCC2)nnc1-c1ccc(N)cc1,96%
18,CC(C)(C)NC(=O)NC(=O)COC(=O)C1(C)CC1(Cl)Cl (configuration not stated),97%
19,Cc1ccc(C(=O)CS(C)(=O)=O)cc1,99%
20,O=C(O)CCN(Cc1ccccc1)S(=O)(=O)c1c(Cl)cccc1Cl,95%
21,CCC(=O)N1c2ccccc2NC2=C(C(=O)CCC2)C1c1ccco1 (configuration not stated),98%
22,CCN(C(=O)Cc1nc(N)n[nH]1)C1(C(=O)Nc2ccccc2)CCCCC1,97%
23,CSc1nsc(SC)c1NC(=O)OC1CCCCC1,33% (active)
24,COc1ccc(C(=O)COC(=O)c2nn(C)c(=O)c3ccccc23)c(OC)c1,92%
25,Cc1cc(C(=O)NNC(=O)c2cccc(S(=O)(=O)N3CCOCC3)c2)c2ccccc2n1,93%

row,SMILES,percent activity (GTP binding)
1,COC(=O)C1=C(C)NC(=O)CC1c1ccccc1OC (configuration not stated),99%
2,O=C(O)/C=C/c1cn(-c2ccccc2)nc1-c1cccs1,89%
3,CC(C)(C)C(=O)CSc1nc2ccccc2o1,96%
4,COc1ccc(/C=N/n2c(C)cc(C)cc2=O)cc1,97%
5,CCc1cccc(OC2OC(CO)C(O)C(O)C2NC(C)=O)c1 (configuration not stated),97%
6,O=C(c1ccc(F)cc1)n1cc(C(=S)N2CCOCC2)c2ccccc21,98%
7,CCc1cc2c(=O)c(-c3nc4ccccc4n3C)c(CCCC(=O)O)oc2cc1OC(=O)C(C)(C)C,94%
8,Cc1c(Cl)c([N+](=O)[O-])nn1CC(=O)NCC1CCCO1 (configuration not stated),96%
9,CCOP(=O)(OCC)C(Nc1ccc([N+](=O)[O-])cc1)c1ccc(Cl)cc1 (configuration not stated),92%
10,C1CC1Cc1noc(CN2CCN(CC3CC3)CC2)n1,94%
11,Cc1cc(C)c(C#N)c(N2CCC(C(N)=O)CC2)n1,98%
12,CC(=O)Nc1ccc(Sc2ccccc2C(=O)N2CCCC2)cn1,98%
13,CC(C)N(C(=O)CSc1nc(COc2ccccc2)nc2ccccc12)C(C)C,93%
14,CCOC(=O)C(C)n1nc(-c2ccccc2)c2ccccc2c1=O (configuration not stated),96%
15,CSc1ncccc1C(=O)NC1CCCCCC1,96%
16,Cn1cc(Cl)c(C(=O)NNC(=S)Nc2cccc(Cl)c2)n1,91%
17,Cc1cccc(N(C(=O)Cc2cccs2)C(C(=O)NCc2ccco2)c2ccncc2)c1 (configuration not stated),101%
18,COc1ccc(C2=NN(C(=O)CCC(=O)O)C(c3cccs3)C2)cc1OC (configuration not stated),96%
19,COC(=O)NNC1=CC(=O)CC(C)(C)C1,97%
20,Cc1ccnc(NC(=O)CCC(=O)N(CC(=O)NCCc2ccccc2)Cc2cccs2)c1,97%
21,CCC(C)c1ccc(NC(=S)NCc2ccccn2)cc1 (configuration not stated),94%
22,CCOC(=O)/C(=N\Nc1ccccc1[N+](=O)[O-])c1csc(Nc2ccccc2)n1,91%
23,CCCN(CC(=O)Nc1ccccc1C)C(=O)c1cc(=O)[nH]c2ccccc12,95%
24,CCOC(=O)c1c(C)[nH]c(C2=NNC(=NC(C)COC)SC2)c1C (configuration not stated),97%
25,CCn1c(CNC(=O)c2ccco2)nnc1SCC(=O)Nc1cccc(F)c1,98%

row,SMILES,percent activity (GTP binding)
1,CCN(CC)CCNC(=O)c1ccc(NC(=O)c2c(F)cccc2Cl)cc1,99%
2,COc1ccc(NS(=O)(=O)c2cc(NC(=O)C3CCCCC3)ccc2N2CCOCC2)cc1,96%
3,COc1cccc(CNC(=O)CCC2CCCN(C(=O)c3ccoc3C)C2)c1 (configuration not stated),95%
4,COc1ccc(N2CCN(C(=O)CCSCc3ccccc3F)CC2)cc1,92%
5,O=C(NCCOc1ccccc1F)Nc1ccc(Br)cc1,93%
6,CC(=O)c1ccc(NC(=S)N(Cc2ccccc2)C(C)C2CC2)cc1 (configuration not stated),93%
7,C/C(CC(=O)Nc1ccc(C)cc1C)=N\NC(=O)C(C)C,98%
8,NS(=O)(=O)c1ccc(NC(=O)COC(=O)CCc2c[nH]c3ccccc23)cc1,99%
9,Cn1cc(CN2CCCC(CO)C2)c(-c2ccc(Oc3ccccc3)cc2)n1 (configuration not stated),94%
10,COc1cc2sc(C)nc2cc1C,95%
11,CCC(C)N(C(=O)COC(=O)C1C(C(=O)OC)=C(C)NC(C)=C1C(=O)OC)C1CCS(=O)(=O)C1 (configuration not stated),95%
12,COc1cc(N2C(=O)c3ccccc3C2=O)c(Cl)cc1C(=O)OCC(=O)N1CCOCC1,97%
13,COc1ccc(C2=NN(c3ccccc3)C(c3cccs3)C2)cc1 (configuration not stated),94%
14,COc1ccc(N2CCN(C(C)=C3C(=O)c4ccccc4C3=O)CC2)cc1,92%
15,C=CCN(CC=C)S(=O)(=O)c1ccc(C(=O)Nc2sc3c(c2C(N)=O)CCCCC3)cc1,100%
16,Cc1ccc(SC(C)C(=O)NCc2ccc(F)cc2)cc1 (configuration not stated),94%
17,O=Cc1ccc(OCc2cn3ccccc3n2)cc1,97%
18,CCCCc1ccc(NC(=S)NCCCN2CCOCC2)cc1,94%
19,CN(C)C(CNC(=O)c1cccc(C#N)c1)c1ccco1 (configuration not stated),97%
20,CN1C=CC=C/C1=C1\SC(=S)N(Cc2ccccc2)C1=O,97%
21,CC(CC(=O)C1C(C)C=CCC1(C)C)NNC(N)=O (configuration not stated),95%
22,CCS(=O)(=O)c1ccc(O)c(NC(=O)COc2ccc(Cl)cc2)c1,95%
23,CC(=O)NC1(c2ccc(F)cc2)CCN(C(=O)c2c(F)cccc2F)CC1,92%
24,O=C(O)/C=C/c1cn(Cc2ccccc2)nc1-c1cccs1,130% [activator] (active)
25,COCCN(CCOC)S(=O)(=O)c1ccc(C(=O)Nc2nc3c(s2)CCc2ccccc2-3)cc1,100%

row,SMILES,percent activity (GTP binding)
1,Cc1ccc(-n2cc(CN(C)Cc3nccn3C)c(-c3cccc(C)c3)n2)cc1,97%
2,COc1ccc(-c2nc(N)sc2C2(O)C(=O)Nc3c(Br)cc(F)cc32)cc1OC (configuration not stated),95%
3,O=C(NC(=S)Nc1ccc(S(=O)(=O)Nc2ncccn2)cc1)c1cccc(Br)c1,92%
4,CN(C)S(=O)(=O)Oc1ccccc1C(=O)Nc1ccccc1Cl,99%
5,Cc1cccc2c1N(CCOc1ccccc1)C(=O)C2=O,98%
6,Cc1ccc(CN(Cc2cccnc2)C(=S)Nc2cc(Cl)ccc2C)cc1,95%
7,CCOC(=O)c1sc(/N=C/C2=C(O)CC(C)(C)CC2=O)c(C(=O)OCC)c1C,95%
8,Cc1csc(NC(=O)Nc2ccccc2[N+](=O)[O-])n1,97%
9,Cc1cccc(C)c1NC(=O)C1CCCN1C(=O)OC(C)(C)C (configuration not stated),97%
10,CS(=O)(=O)Nc1cccc(-c2cn3ccccc3n2)c1,96%
11,Cc1[nH]c2ccccc2c1/C=C(/C#N)C(=O)NC(C)C,95%
12,O=C1N/C(=C/c2cccs2)C(=O)N1Cc1ccc(F)cc1,97%
13,COc1cc2c(C(=O)N3CCN(C)CC3)c(CSc3ccccc3)n(C)c2cc1Br,94%
14,Cc1c(Br)c([N+](=O)[O-])nn1CC(=O)N1CCN(Cc2ccccc2)CC1,98%
15,C/C=C/c1ccc(OCC(O)CN2CCCCCCC2)c(OC)c1 (configuration not stated),96%
16,Cn1c(CCC(=O)OCC(=O)NCc2ccccc2Cl)nc(=O)c2ccccc21,95%
17,CN(C)c1ccc2c(=O)[nH][nH]c(=O)c2c1,99%
18,COc1ccc(C(=O)/C=C/c2ccc(OC3CSC3)cc2)cc1,95%
19,COc1ccc(OC)c(S(=O)(=O)Nc2cccc(-c3ccc4nncn4n3)c2)c1,95%
20,CCOC(=O)C(=Cc1ccccc1OC)C(=O)OCC,89%
21,CN(C)N(C)C(=O)C(O)(c1ccccc1)c1ccccc1,96%
22,COC(=O)CN1C(=O)N/C(=C/c2ccc(OC)c(C)c2OC)C1=O,96%
